This note sets out measurements from ChEMBL document CHEMBL1157539, “Thousands of chemical starting points for antimalarial lead identification” (Nature, 2010).

What all share (assay type): functional
For test [1], the system named is Plasmodium falciparum. Description: GSK_TCMDC: Inhibition of Plasmodium falciparum 3D7 in whole red blood cells, using parasite LDH activity as an index of growth. Test compounds present at 2uM.
Test [2] deals with Plasmodium falciparum. Description: GSK_TCMDC: Inhibition of Plasmodium falciparum Dd2 in whole red blood cells, using parasite LDH activity as an index of growth. Test compounds present at 2uM.
The next test relates to HepG2. Description: GSK_TCMDC: Percent inhibition of human HepG2 cell line. Test compounds present at 10uM.

As a reminder, the Inhibition is the share of the control response that was lost under treatment. Regarding `O=C(Nc1ccc(OC2CCN(Cc3ccc(F)cc3)C2)c(Cl)c1)c1ccoc1.O=C(O)C(F)(F)F` (stereo not given), the Inhibition is given as 90% in the test on Plasmodium falciparum [1], 90% in the test on Plasmodium falciparum [2] and 13% in the test on HepG2.
As to `O=C(NCCCN1CCOCC1)c1ccc(-c2cccc(NC(=O)c3ccc(Cl)c(Cl)c3)c2)cc1`, the Inhibition in the test on Plasmodium falciparum [1] stood at 100%; with Plasmodium falciparum [2], 68%; in the test on HepG2 it was 3%.
On the same counts, the results for `CS(=O)(=O)O.CSc1ccc2ccccc2c1CNCCCCCCNCc1c(SC)ccc2ccccc12` are 99%, 74% and 83%.
The matching figures for `O=C(Nc1ccccc1)N(Cc1cccc(-c2ccc(CNCCc3ccccc3)cc2)c1)C1CCN(Cc2ccccc2)CC1.O=C(O)C(F)(F)F`: 100%, 95% and 100%.
With `O=c1cc(NCCCNCc2ccc(C(F)(F)F)cc2F)[nH]c2ccccc12`, the results for the Inhibition with Plasmodium falciparum [1], in the test on Plasmodium falciparum [2] and in the test on HepG2 were 93%, 48% and 1%, respectively.
The matching figures for `COc1cc2c(cc1C(F)(F)F)N(C(=O)Nc1cccc(-c3ccc(CN(C)C)cc3)c1)CC2`: 100%, 93% and 95%.
The matching figures for `Cc1c(Cn2ncc(N3CC(C)NC(C)C3)c(Cl)c2=O)cccc1NC(=O)Nc1ccc(-c2ccccc2)cc1.O=C(O)C(F)(F)F` (stereo not given): 97%, 35% and 97%.
On to `CC(C)Cc1cn(-c2nc(-c3nc4ccccc4[nH]3)cs2)c2cc(Cl)ccc12.Cl`, for which the figures for the Inhibition in the test on Plasmodium falciparum [1], with Plasmodium falciparum [2] and in the test with HepG2 were 99%, 68% and 9%, respectively.
On the same counts, the results for `O=C(/C=C/c1ccc(Cl)c(Cl)c1)N1CCC(CN2CCC(c3nc4ccccc4n3CCCO)CC2)CC1` are 96%, 0% and 60%.
For `CC(CC(=O)NCC1(c2ccc(F)cc2Cl)CCOCC1)C(=O)c1ccc(Cl)cc1` (stereo not given), the figures for the Inhibition in the test with Plasmodium falciparum [1], in the test with Plasmodium falciparum [2] and with HepG2 were 99%, 91% and 6%, respectively.
On the same counts, the results for `Cc1c(CNCCCNc2nc3ccccc3[nH]2)[nH]c2cc(Cl)cc(Cl)c12` are 100%, 0% and 59%.
For `CC1(C)CC(NCCCCCCCOc2ccc(OCc3ccccc3)cc2)CC(C)(C)N1.Cl`, the Inhibition in the test on Plasmodium falciparum [1] was found to be 100%; in the test with Plasmodium falciparum [2], 73%; in the test on HepG2, 99%.
On the same counts, the results for `Cl.Cn1ccnc1S(=O)(=O)CCNCc1ccc(-c2ccc3ncnc(Nc4ccc(OCc5cccc(F)c5)c(Cl)c4)c3c2)o1` are 100%, 94% and 0%.
On the same counts, the results for `CC(=O)Nc1cccc(-c2cn(-c3ccc(OCc4cccc(F)c4)c(Cl)c3)c3ncncc23)c1` are 100%, 66% and 7%.
On the same counts, the results for `CC(C)(C)c1ccc(NC(=O)Nc2ccc(Cn3ncc(N4CCCNCC4)c(Cl)c3=O)cc2)cc1.O=C(O)C(F)(F)F` are 95%, 33% and 0%.
As to `COc1ccc(C(=O)C2CCN(CCCCNC(=O)c3ccc(NC(=O)c4ccc(Cl)cc4)cc3)CC2)c(OC)c1`, the values for the Inhibition in the test with Plasmodium falciparum [1], with Plasmodium falciparum [2] and with HepG2 were 98%, 13% and 47%, respectively.
The matching figures for `CCC1(C)N=C(N)N=C(N)N1c1ccccc1.Cl` (stereo not given): 98%, 0% and 6%.
On the same counts, the results for `COc1cc(NC(=O)/C=C/c2cccc3ccoc23)ccc1OCCN(C(C)C)C(C)C.Cl` are 90%, 5% and 22%.
As for `O=C(O)C(F)(F)F.O=S(=O)(NCCN1CCCC1)c1ccc(-c2ccc(CNCc3ccccc3)cc2)cc1`, the Inhibition is 99% in the test with Plasmodium falciparum [1], 28% in the test on Plasmodium falciparum [2] and 47% in the test on HepG2.
Take `Cc1ccc(C2(CN3CCC(NC(=O)c4cc[nH]n4)CC3)CCCCC2)cc1`: the Inhibition with Plasmodium falciparum [1] is listed as 97%; in the test with Plasmodium falciparum [2], 96%; in the test on HepG2 it was 0%.
The matching figures for `CC(=NNC(=N)N)c1ccc2c(c1)Cc1ccccc1-2.Cl`: 100%, 10% and 44%.
Turning to `CC(=O)Nc1nc(C(=O)Nc2cccc(-c3ccc(-c4nc5ccccc5[nH]4)cc3)c2)cs1`, the Inhibition stood at 100% in the test with Plasmodium falciparum [1], 60% in the test with Plasmodium falciparum [2] and 88% in the test with HepG2.
On the same counts, the results for `CC(C)COc1ccc(Cl)cc1Cc1nc(-c2nc3ccc(CN4CCCCC4)cc3[nH]2)co1.Cl` are 100%, 70% and 49%.
On the same counts, the results for `COC(=O)c1sc(-c2ccc(Cl)cc2)cc1N(CCCN1CCC(N2CCCCC2)CC1)S(=O)(=O)c1ccc(C)cc1` are 100%, 86% and 25%.
On the same counts, the results for `CNC(=O)c1cc(S(=O)(=O)N2CCN(c3ccccn3)CC2)c(C)s1` are 91%, 52% and 0%.
Regarding `Cc1ccc(Nc2nc3cc(N(C)c4ccnc(Nc5cccc(CS(C)(=O)=O)c5)n4)ccc3o2)cc1.O=C(O)C(F)(F)F`, the Inhibition with Plasmodium falciparum [1] came out at 90%; in the test on Plasmodium falciparum [2], 16%; in the test with HepG2 it was 0%.
The matching figures for `Cc1cc(C(F)(F)F)n2nc(C(=O)N(C)Cc3cncn3Cc3ccc(F)cc3)cc2n1`: 100%, 96% and 0%.
On the same counts, the results for `O=C(O)C(F)(F)F.O=[N+]([O-])c1cccc(CNCC2CCN(Cc3ccc(C(F)(F)F)cc3)CC2)c1` are 100%, 23% and 7%.
On the same counts, the results for `O=C(/C=C/c1cccc2c1OCO2)Nc1ccnc2ccncc12` are 90%, 35% and 17%.
Take `CCN(CC)CCN(Cc1ccc(-c2ccc(C(F)(F)F)cc2)cc1)C(=O)Cn1c(/C=C/c2ccco2)nc(=O)c2ccccc21.O=C(O)C(O)C(O)C(=O)O`: the Inhibition with Plasmodium falciparum [1] is listed as 94%; with Plasmodium falciparum [2], 86%; in the test on HepG2, 28%.
